Assay [1] addresses Ubiquitin carboxyl-terminal hydrolase 2 (Homo sapiens) (UniProt O75604). The assay is described as follows: qHTS Validation Assay for Inhibitors of Ubiquitin-specific Protease USP2a Using CHOP2 as the Reporter (AID 463106). The gist of the method: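 USP2 core (10 nM final) was preincubated with compound 30 min at RT in pH 8.0 Tris/CaCl2/beta-ME/CHAPS buffer. Ub-CHOP2 and reporter substrate (25 nM final each) were then added, with fluorescence (Ex 485/Em 531) read after 60 min. Data were normalized to NEM full inhibition and fitted to concentration-response curves.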
(In general: In qHTS, concentration-response curves come from the screen itself.)

Assay [2] deals with DNA polymerase III PolC-type (Bacillus subtilis (strain 168)) (UniProt P13267). As to the kind of experiment: qHTS Validation Assay for the Inhibitors of DNA Replication in Gram-Positive Bacteria (AID 485295).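 Also: reconstituted holoenzyme with PolC plus beta clamp SSB and primase; PicoGreen fluorescence of double-stranded DNA made on primed circular M13 template; series mostly up to about 57 µM.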 The gist of the method: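 Primed replication of single-stranded M13Gori by a four-protein B. subtilis holoenzyme is measured at room temperature. Double-stranded product is quantified by PicoGreen fluorescence after an EDTA stop; inhibition is scaled between DMSO and EDTA controls.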

Assay [3] concerns the target Tumor susceptibility gene 101 protein (Homo sapiens) (UniProt Q99816). The assay is described as follows: qHTS Validation Assay for Iinhibitors of HIV-1 Budding by Blocking the Interaction of PTAP/TSG101 (AID 485342; calls by dose curve). The gist of the method:
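Fluorescence anisotropy measured PTAP-Tsg101 interaction. Final concentrations were 10 uM protein domain and 50 nM labeled peptide, equilibrated 20 min at room temperature.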

A short description of assay [4]: qHTS Validation Assay to Find Inhibitors of Chronic Active B-Cell Receptor Signaling (AID 485345; active = well fitted curve in the direction sought with a large enough effect in the main read-out, with a control signal flat, not every such curve was filed as active). The gist of the method:
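TMD8 ABC-DLBCL cells stably carrying doxycycline-inducible IkappaBalpha–green luciferase fusion plus unfused red luciferase; compounds 46 uM to 3 nM, 4 h at 37C with doxycycline. Corrected green/red luminescence ratio normalized to 10 uM MG-132 and basal cell wells; curves fitted.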

Assay [5] addresses Beta-2 adrenergic receptor (Homo sapiens) (UniProt P07550). The assay is described as follows: qHTS validation assay of beta-arrestin-biased ligands of beta2-adrenergic receptor (AID 485366). The gist of the method: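 Luminescence from a tTA-responsive luciferase, induced when recombinant beta-arrestin is recruited to recombinant beta2-AR, served as the agonism signal. Cells were exposed to compound for 18 hr at 37 degrees C; titrations spanned up to 46 microM.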

For assay [6], the target named is ATP-dependent 6-phosphofructokinase (Trypanosoma brucei brucei) (UniProt O15648). The assay is described as follows: qHTS Validation Assay to Find Inhibitors of T. brucei phosphofructokinase (AID 485368). The gist of the method:
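Activity was normalized between 1x (1.25 nM) PFK wells as no inhibition and enzyme-free wells as full inhibition, from luminescence after ADP-Glo detection of ADP made from 0.5 mM F6P and 0.1 mM ATP over 45 min.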

Assay [7] in a line: Quantitative high throughput screen for delayed death inhibitors of the malarial parasite plastid, 96 hour incubation (AID 488745). Also: nearly all actives have a fitted effect of over 70% in size. Also: potency is read from the fitted curve at half-maximal effect. The gist of the method: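 Luciferase-expressing P. falciparum in erythrocytes (2% hematocrit, 0.1% parasitemia) incubated with compound for 96 h at 37 C, 5% CO2, in RPMI 1640 with 0.5% Albumax. Growth inhibition read as decreased luminescence.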

A short description of assay [8]: Quantitative high throughput screen for delayed death inhibitors of the malarial parasite plastid, 48 hour incubation (AID 488752). Also: nearly all actives have a fitted effect of over 65% in size. Also: potency is read from the fitted curve at half-maximal effect. A digest of the protocol: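 Erythrocytes infected with firefly luciferase-expressing P. falciparum (2% hematocrit, 0.1% parasitemia) cultured with compound for 48 h at 37 C, 5% CO2, in RPMI 1640/0.5% Albumax. Growth inhibition read as loss of luminescence.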

Assay [9] deals with Thioredoxin reductase 1, cytoplasmic (Rattus norvegicus) (UniProt O89049). As to the kind of experiment: qHTS Assay for Substrates of Mammalian Selenoprotein Thioredoxin Reductase 1 (TrxR1) (AID 488772).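 Also: NADPH fluorescence in the first read after selenite addition and not the 8 min delta; series mostly up to about 57 µM; a drop in NADPH fluorescence below the no-compound background marks a TrxR1 substrate.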 The gist of the method: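 Quantitative HTS in Tris-HCl buffer at pH 7.5 with EDTA and Tween-20, using rat TrxR1, 400 uM NADPH and 400 uM selenite (final). A fall in initial NADPH fluorescence relative to background marked substrate behaviour.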

Assay [10] has the same target. The assay is described as follows: qHTS Assay for Inhibitors of Mammalian Selenoprotein Thioredoxin Reductase 1 (TrxR1) (AID 488773).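 Also: drop in NADPH fluorescence over an 8 min run after selenite addition; series mostly up to about 57 µM; nearly all actives have a fitted effect of over 40% in size.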 Conditions: Potency: inhibition. The gist of the method:
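Steps: enzyme (90 nM) plus NADPH (400 uM final), 5 min at ~22 deg C; compound added, 15 min; selenite (400 uM final) added; fluorescence followed for 8 min. Concentration-response curves derived from the normalized delta values.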

The target in assay [11] is Flap endonuclease 1 (Homo sapiens) (UniProt P39748). The assay is described as follows: qHTS Validation Assay for the Inhibitors of Human Flap endonuclease 1 (FEN1) (AID 488816). A digest of the protocol:
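Human FEN1 (10 nM) preincubated 15 min at room temperature with compounds, then flap DNA substrate added at 50 nM final. Fluorescence read at 0 and 15 min; concentration-response fitted with four-parameter Hill equation.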

The target of assay [12] is Methanococcus maripaludis chaperonin (MmCpn) (UniProt Q6LX38). The assay is described as follows: High-Throughput Screening for Modulators of Cytosolic Chaperonin Activity: MmCpn Primary Screen (AID 488978).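 Also: 50 nM MmCpn enzyme hydrolysing 30 µM ATP at 37 °C.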 A digest of the protocol: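 Measures ATPase turnover of the M. maripaludis chaperonin (50 nM final) against 30 uM ATP over 10 min at 37C, with compound added 5 min beforehand at room temperature. ADP is quantified by HTRF immunodetection.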

Assay [13] concerns the target Transient receptor potential cation channel subfamily V member 1 (Homo sapiens) (UniProt Q8NER1). As to the kind of experiment: HTS Assay for Compounds that Act as Enhancers of the Vanilloid Receptor 1 (AID 488979). The gist of the method: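 TRPV1 cells loaded with Fluo-8 calcium dye; compound added and Ca2+ signal (ex 480/em 520 nm) followed 3 min, then capsaicin at EC20 added and read 2 more min to detect enhancement.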

Assay [14] addresses Thyrotropin receptor (Homo sapiens) (UniProt P16473). As to the kind of experiment: qHTS Assay for Antagonists of the Thyroid Stimulating Hormone Receptor (AID 488980). Also: series mostly up to about 58 µM. A digest of the protocol: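 Cells expressing human TSHR (HEK293) are dispensed in HBSS/HEPES containing 70 uM RO 20-1724, compound is added, then TSH at EC80 (4 nM final). Antibody in lysis buffer follows, 30 minutes at room temperature before HTRF detection.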

The target in assay [15] is D(1A) dopamine receptor (Homo sapiens) (UniProt P21728). As to the kind of experiment: HTS Assay for Allosteric Agonists of the Human D1 Dopamine Receptor: Primary Screen for Agonists (AID 488981). The gist of the method:
(§1)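 Tetracycline-induced HEK293 Trex D1 cells with forced coupling to calcium, loaded with no-wash calcium dye; kinetic fluorescence read 180 s after compound addition for agonism, then a further 180 s after an EC20 dopamine challenge for potentiation.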

Assay [16] has the same target. The assay is described as follows: HTS Assay for Allosteric Agonists of the Human D1 Dopamine Receptor: Primary Screen for Antagonists (AID 488983).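 Also: calcium flux response to an EC80 dopamine challenge measured with no-wash dye; nearly all actives have a fitted effect of over 65% in size.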 The gist of the method:
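Tetracycline-induced HEK293 T-REx D1 line, force-coupled to calcium flux, read with no-wash calcium dye. Compound added after 10 s baseline, read 180 s for agonism, then EC80 dopamine added and read a further 180 s.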

In assay [17] the target is M-phase phosphoprotein 8 (Homo sapiens) (UniProt Q99549). As to the kind of experiment: qHTS Validation Assay for Inhibitors for MPP8 Chromodomain Interactions with Methylated Histone Tails (AID 488949).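 Also: AlphaScreen signal from MPP8 chromodomain bound to biotinylated H3K9me3 peptide; top concentration of the series differs between compounds; nearly all actives have a fitted effect of over 55% in size.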 The gist of the method:
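Disruption of the preformed MPP8–trimethyl-H3K9 peptide complex (both 50 nM, 30 min, RT) is measured after 30 min compound exposure, using AlphaScreen proximity beads; aurintricarboxylic acid titration serves as plate control.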

The target in assay [18] is Chromobox protein homolog 1 (Homo sapiens) (UniProt P83916). As to the kind of experiment: qHTS Validation Assay for Inhibitors of HP1-beta Chromodomain Interactions with Methylated Histone Tails (AID 488953). Also: nearly all actives have a fitted effect of over 50% in size. Also: potency is read from the fitted curve at half-maximal effect. A digest of the protocol: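 HP1-beta (50 nM) preformed 30 min with biotinylated H3(1-18)K9me3 peptide (50 nM) in PBS pH 7.4, 0.01% Tween-20. Compounds added for 30 min at room temperature. Complex disruption read by AlphaScreen with streptavidin donor/nickel chelate acceptor beads (10 ug/mL each).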

Assay [19] addresses D(1A) dopamine receptor (Homo sapiens) (UniProt P21728). As to the kind of experiment: HTS Assay for Allosteric Agonists of the Human D1 Dopamine Receptor: Primary Screen for Potentiators (AID 488982). A digest of the protocol: as §1

Results filed as inconclusive are left out. Calls of active or inactive are those of the source. Unless noted, calls follow the shape of the dose curve; as a rule, active = well fitted curve in the direction sought with a large enough effect; inconclusive = small, poorly fitted or top-dose-only effect, or another doubt; inactive = no such curve, though single readings can be large; an effect the other way counts as inactive or inconclusive.

Sequence of M-phase phosphoprotein 8 (Homo sapiens) (Q99549 whole entry, looked up): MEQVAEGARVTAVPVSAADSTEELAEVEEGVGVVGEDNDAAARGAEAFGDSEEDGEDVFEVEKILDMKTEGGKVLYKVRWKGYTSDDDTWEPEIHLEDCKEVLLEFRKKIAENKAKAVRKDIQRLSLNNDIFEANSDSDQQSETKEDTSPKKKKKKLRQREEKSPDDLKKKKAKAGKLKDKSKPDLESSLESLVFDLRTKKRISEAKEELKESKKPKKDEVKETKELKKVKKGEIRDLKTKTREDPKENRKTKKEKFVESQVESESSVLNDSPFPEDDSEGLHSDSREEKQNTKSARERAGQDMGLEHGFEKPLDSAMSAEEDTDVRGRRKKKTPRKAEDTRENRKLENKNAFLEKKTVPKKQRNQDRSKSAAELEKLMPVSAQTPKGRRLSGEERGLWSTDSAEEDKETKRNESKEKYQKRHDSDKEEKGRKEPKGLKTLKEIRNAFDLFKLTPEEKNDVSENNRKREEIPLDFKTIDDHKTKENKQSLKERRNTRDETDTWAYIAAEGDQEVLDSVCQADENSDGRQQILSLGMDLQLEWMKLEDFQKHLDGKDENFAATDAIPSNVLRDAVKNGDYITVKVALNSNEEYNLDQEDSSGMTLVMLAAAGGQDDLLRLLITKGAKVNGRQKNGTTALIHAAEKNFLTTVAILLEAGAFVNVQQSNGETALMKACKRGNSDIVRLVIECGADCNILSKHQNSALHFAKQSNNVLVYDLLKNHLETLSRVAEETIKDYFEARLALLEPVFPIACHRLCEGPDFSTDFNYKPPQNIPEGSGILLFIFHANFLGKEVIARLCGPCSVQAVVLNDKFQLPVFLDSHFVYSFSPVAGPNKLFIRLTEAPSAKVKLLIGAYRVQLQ
Sequence of Thyrotropin receptor (Homo sapiens) (P16473 whole entry, looked up): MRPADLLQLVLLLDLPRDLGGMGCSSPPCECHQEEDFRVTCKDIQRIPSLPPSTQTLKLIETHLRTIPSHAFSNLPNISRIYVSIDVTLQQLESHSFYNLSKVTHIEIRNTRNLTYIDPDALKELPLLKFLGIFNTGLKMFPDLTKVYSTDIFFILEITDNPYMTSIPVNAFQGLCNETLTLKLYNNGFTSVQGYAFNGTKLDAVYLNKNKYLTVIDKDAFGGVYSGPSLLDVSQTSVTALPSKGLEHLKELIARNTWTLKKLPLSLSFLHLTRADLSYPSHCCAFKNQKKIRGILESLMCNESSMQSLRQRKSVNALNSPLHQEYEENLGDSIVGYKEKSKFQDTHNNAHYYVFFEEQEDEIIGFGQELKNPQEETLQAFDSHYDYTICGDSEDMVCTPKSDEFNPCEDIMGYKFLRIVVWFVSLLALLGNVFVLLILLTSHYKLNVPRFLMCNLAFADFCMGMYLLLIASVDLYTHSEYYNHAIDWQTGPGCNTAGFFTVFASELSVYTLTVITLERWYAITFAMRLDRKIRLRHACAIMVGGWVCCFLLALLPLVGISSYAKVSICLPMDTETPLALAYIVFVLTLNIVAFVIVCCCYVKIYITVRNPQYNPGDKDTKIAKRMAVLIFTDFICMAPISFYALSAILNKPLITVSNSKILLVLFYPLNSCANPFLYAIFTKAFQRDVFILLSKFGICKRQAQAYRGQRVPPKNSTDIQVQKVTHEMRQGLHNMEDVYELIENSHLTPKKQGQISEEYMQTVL
Sequence of D(1A) dopamine receptor (Homo sapiens) (P21728 whole entry, looked up): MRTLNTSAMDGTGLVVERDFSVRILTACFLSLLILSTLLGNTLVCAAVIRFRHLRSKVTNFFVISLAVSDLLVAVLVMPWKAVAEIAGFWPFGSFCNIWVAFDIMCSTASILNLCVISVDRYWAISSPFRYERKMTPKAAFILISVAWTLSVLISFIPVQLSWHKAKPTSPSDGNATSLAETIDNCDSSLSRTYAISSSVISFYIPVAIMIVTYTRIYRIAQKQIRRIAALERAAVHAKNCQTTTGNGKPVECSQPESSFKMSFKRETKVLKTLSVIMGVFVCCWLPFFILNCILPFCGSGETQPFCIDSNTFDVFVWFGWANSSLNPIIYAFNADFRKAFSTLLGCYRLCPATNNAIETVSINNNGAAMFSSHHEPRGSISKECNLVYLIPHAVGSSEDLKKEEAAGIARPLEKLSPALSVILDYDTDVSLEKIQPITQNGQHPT
Sequence of Thioredoxin reductase 1, cytoplasmic (Rattus norvegicus) (O89049 whole entry, looked up): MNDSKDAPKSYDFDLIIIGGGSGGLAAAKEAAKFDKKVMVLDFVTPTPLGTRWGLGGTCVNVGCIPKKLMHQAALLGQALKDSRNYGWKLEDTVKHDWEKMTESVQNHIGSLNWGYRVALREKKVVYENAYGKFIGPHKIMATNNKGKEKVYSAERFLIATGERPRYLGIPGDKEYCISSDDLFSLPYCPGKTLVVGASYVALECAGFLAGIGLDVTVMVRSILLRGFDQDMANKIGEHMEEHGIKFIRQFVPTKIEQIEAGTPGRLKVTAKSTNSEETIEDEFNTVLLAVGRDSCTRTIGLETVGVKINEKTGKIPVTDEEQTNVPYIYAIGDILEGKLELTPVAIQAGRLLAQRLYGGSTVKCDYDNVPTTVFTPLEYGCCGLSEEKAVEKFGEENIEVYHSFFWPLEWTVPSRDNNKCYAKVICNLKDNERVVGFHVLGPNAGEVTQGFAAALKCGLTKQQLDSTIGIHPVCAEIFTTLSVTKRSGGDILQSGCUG
Sequence of Flap endonuclease 1 (Homo sapiens) (P39748 whole entry, looked up): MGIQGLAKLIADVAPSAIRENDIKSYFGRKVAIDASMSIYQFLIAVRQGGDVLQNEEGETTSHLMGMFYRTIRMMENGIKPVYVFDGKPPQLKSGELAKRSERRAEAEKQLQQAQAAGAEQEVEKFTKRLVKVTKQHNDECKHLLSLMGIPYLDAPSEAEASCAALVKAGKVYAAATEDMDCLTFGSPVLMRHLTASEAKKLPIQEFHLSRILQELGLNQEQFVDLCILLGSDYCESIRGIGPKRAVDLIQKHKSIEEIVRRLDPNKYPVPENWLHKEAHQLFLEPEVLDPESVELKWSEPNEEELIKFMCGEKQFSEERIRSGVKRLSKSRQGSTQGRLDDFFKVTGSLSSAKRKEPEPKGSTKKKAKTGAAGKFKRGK
Sequence of Ubiquitin carboxyl-terminal hydrolase 2 (Homo sapiens) (O75604 whole entry, looked up): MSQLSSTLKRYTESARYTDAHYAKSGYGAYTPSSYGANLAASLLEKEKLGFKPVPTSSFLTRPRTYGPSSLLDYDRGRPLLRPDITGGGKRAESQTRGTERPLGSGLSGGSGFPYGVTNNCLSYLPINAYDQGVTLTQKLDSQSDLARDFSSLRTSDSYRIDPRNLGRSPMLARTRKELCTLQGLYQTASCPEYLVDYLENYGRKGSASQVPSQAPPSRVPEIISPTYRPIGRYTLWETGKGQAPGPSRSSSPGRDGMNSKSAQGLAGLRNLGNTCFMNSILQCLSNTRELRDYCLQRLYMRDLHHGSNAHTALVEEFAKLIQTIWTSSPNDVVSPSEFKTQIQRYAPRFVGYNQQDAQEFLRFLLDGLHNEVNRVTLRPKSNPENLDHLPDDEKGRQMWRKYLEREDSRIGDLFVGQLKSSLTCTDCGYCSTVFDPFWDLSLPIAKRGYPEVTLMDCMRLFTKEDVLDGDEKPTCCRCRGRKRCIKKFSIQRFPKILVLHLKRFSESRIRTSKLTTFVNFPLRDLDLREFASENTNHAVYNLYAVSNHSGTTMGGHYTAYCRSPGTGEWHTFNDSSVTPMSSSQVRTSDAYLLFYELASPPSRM
Sequence of DNA polymerase III PolC-type (Bacillus subtilis (strain 168)) (P13267 whole entry, looked up): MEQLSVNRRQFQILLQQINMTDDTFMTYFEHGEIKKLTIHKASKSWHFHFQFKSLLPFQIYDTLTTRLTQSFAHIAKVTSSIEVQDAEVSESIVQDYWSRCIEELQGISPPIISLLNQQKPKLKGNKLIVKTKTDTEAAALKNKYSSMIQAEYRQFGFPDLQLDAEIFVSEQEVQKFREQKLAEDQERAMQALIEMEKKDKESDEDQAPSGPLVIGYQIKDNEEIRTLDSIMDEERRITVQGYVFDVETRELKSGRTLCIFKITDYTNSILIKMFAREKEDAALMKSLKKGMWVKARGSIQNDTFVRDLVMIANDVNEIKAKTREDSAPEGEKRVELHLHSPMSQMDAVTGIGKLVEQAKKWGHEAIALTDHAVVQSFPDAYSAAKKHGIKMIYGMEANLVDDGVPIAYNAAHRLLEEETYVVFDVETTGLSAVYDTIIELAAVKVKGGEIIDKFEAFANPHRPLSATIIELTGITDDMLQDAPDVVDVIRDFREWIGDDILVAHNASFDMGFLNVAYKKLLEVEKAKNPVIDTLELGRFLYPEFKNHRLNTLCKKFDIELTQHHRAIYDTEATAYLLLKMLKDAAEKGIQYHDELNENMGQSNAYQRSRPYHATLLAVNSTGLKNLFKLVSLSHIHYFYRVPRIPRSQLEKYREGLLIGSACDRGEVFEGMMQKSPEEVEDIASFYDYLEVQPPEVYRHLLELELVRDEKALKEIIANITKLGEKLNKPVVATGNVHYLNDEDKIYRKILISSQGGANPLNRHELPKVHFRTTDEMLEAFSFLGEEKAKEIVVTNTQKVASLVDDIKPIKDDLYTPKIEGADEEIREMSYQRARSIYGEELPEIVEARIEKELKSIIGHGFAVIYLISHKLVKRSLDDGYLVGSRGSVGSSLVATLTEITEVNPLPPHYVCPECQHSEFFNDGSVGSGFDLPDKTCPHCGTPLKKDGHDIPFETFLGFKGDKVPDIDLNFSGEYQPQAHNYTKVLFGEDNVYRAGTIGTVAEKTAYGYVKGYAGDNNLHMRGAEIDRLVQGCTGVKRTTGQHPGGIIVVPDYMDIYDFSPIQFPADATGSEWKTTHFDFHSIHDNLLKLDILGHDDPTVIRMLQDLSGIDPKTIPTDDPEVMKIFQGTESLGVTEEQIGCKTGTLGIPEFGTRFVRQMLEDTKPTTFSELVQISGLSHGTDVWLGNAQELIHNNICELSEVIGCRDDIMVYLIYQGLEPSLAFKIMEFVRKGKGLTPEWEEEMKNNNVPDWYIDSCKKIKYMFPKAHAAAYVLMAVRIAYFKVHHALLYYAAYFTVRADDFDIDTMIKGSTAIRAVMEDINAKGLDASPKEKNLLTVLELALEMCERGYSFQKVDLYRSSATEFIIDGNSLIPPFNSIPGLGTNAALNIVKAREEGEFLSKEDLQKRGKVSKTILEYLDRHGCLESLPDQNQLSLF

In the case of `CC(C)C(=O)Nc1ccc([N+](=O)[O-])c(C(F)(F)F)c1`, the Potency result in assay [1], in assay [2], in assay [4], in assay [6], in assay [7] and in assay [8] was “inactive” each time. For the same compound, the Potency result in assay [10], in assay [11], in [15] and in assay [16] was “inactive” each time. For the same compound, the compound was called inactive in [3], in assay [5], in [9], in assay [12], in assay [13] and in assay [14].

With `O=C(C1CCCCC1)N1CC(=O)N2CCc3ccccc3C2C1` (configuration not stated), the Potency result in assay [1], in assay [2], in [4], in [7], in assay [8] and in [10] was “inactive” in each case. Besides, the Potency entry in [11], in [17], in assay [18], in assay [15], in [19] and in assay [16] was “inactive” each time. In addition, the result in assay [3], in [5], in assay [9], in assay [12] and in assay [13] was inactive.

Consider `Clc1ccccc1C(c1ccccc1)(c1ccccc1)n1ccnc1`, for which the Potency result in assay [1], in assay [2], in [4], in [10], in [11] and in assay [17] was “inactive” in each case. Further, the Potency result in assay [15], in [19] and in assay [16] was “inactive” throughout. Moreover, the compound was called inactive in assay [3], in assay [5], in assay [9], in [12], in assay [13] and in assay [14]. Besides, the values for the Potency in [7], in assay [8] and in assay [18] were 1.17 µM (active), 1.04 µM (active) and 0.0084 µM (active), respectively.

Regarding `Cc1cn([C@H]2C=C[C@@H](CO)O2)c(=O)[nH]c1=O`, the Potency result in assay [1], in [2], in assay [4], in assay [10], in [11] and in [17] was “inactive” each time. The Potency entry in assay [18], in assay [15], in [19] and in assay [16] was “inactive” each time. The compound was classed as inactive in [3], in assay [5], in assay [9], in assay [12], in assay [13] and in [14].

Regarding `CCC1(C)CC(=O)NC1=O` (configuration not stated), the Potency entry in assay [1], in assay [2], in assay [4], in assay [6], in assay [7] and in assay [10] was “inactive” throughout. The Potency entry in [11], in [17], in assay [18], in [15], in assay [19] and in assay [16] was “inactive” in each case. Also, the compound was called inactive in assay [3], in [5], in assay [9], in assay [12] and in assay [13].

Take `NCCS(=O)(=O)O`: the Potency entry in [1], in assay [2], in assay [4], in assay [6], in [7] and in [10] was “inactive” in each case. Further, the Potency entry in [11], in assay [17], in [18], in assay [15], in assay [19] and in assay [16] was “inactive” throughout. Also, the compound was classed as inactive in assay [3], in assay [5], in assay [9], in assay [12], in [13] and in assay [14].

In the case of `Cc1cn([C@H]2C[C@H](N=[N+]=[N-])[C@@H](CO)O2)c(=O)[nH]c1=O`, the Potency entry in assay [1], in assay [2], in [4], in assay [10], in assay [11] and in assay [17] was “inactive” each time. Besides, the Potency result in assay [18], in [15], in assay [19] and in assay [16] was “inactive” in each case. The compound was called inactive in [3], in assay [5], in assay [9] and in assay [12].

With `Cc1cnc(C(=O)NCCc2ccc(S(=O)(=O)NC(=O)NC3CCCCC3)cc2)cn1`, the Potency entry in assay [1], in assay [2], in assay [4], in assay [6], in [7] and in assay [10] was “inactive” in each case. Further, the Potency entry in assay [11], in assay [15], in assay [19] and in assay [16] was “inactive” in each case. Further, the result in [3], in [5], in assay [9], in assay [12], in assay [13] and in [14] was inactive.

Source of the values: PubChem BioAssay (NCATS).
